The values below come from ChEMBL document CHEMBL5308504, “Tm Shift (DSF) assay results for EUbOPEN Chemogenomics Library” (2023).

Each structure is given as a SMILES string. Several values for one entry are separate records, joined by “and”; a condition that tells them apart may be missing. Equal values may be shown once.

For the test, the target named is T1, Transcription intermediary factor 1-alpha (Homo sapiens) (UniProt O15164).
T1 sequence (whole entry): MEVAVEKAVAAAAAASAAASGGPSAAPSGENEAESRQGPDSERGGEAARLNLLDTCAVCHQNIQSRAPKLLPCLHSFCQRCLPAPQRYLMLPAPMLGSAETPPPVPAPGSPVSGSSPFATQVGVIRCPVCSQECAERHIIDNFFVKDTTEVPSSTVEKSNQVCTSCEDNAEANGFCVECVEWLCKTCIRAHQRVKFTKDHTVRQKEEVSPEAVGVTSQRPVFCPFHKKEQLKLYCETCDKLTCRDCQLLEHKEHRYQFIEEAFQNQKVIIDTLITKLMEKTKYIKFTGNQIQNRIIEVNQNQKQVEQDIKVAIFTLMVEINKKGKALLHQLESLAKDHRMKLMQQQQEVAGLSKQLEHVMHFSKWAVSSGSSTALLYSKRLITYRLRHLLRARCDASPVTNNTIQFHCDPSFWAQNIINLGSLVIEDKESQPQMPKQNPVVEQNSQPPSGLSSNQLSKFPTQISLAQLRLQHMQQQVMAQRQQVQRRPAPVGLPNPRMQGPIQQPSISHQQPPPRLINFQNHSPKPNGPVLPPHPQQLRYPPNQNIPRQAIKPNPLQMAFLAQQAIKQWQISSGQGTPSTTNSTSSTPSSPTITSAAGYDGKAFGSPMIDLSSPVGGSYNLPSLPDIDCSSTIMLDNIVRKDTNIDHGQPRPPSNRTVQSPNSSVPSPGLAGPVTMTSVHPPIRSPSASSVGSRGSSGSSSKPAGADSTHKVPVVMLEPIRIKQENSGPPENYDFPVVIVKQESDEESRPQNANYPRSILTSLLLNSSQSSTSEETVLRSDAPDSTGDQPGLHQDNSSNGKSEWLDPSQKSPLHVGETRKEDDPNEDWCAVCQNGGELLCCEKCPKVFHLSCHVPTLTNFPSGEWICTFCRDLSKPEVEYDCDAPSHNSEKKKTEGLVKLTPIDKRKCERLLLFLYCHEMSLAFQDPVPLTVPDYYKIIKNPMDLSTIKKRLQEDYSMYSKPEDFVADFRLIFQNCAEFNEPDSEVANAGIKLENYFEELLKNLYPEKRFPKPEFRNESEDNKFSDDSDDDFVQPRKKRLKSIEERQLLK
The settings on record: Compound concentration 20.0 uM, Protein concentration 2.0 uM, Result type QC Liability.
For the compound `NC(=O)OC[C@H](NC(=O)Cn1nc(-c2ccc(Cl)cc2)n(C[C@H](O)C(F)(F)F)c1=O)c1cccc(C(F)(F)F)c1`, the shift in melting temperature (ΔTm) worked out at 0.59 °C.
The same measure for `Cc1cc(NC(=O)c2cccc(NC(=O)/C=C/CN(C)C)c2)ccc1Nc1nccc(-c2cccnc2)n1`: -1.44 °C; for `CN(C)CCC[C@@]1(c2ccc(F)cc2)OCc2cc(C#N)ccc21`: -0.51 °C; for `CCCCC[C@H](O)/C=C/[C@H]1[C@H](O)CC(=O)[C@@H]1CCCCCCC(=O)O`: 0.28 °C.
`O=C(O)Cc1ccc(CCNS(=O)(=O)c2ccc(Cl)cc2)cc1`: the thermal shift (ΔTm) was -0.53 °C.
For the compound `CCOC(=O)CS(=O)(=O)c1ccc([C@@H](CO)NC(=O)c2cc3c(Cl)c(Cl)c(C)cc3n2C)cc1`, the ΔTm was -0.06 °C.
As for `CCN(C)S(=O)(=O)Nc1cccc(-c2ccc3c(NC(=O)C4CC4)n[nH]c3c2)c1`, the ΔTm was -0.53 °C.
`CN(C1CCc2c(c3ccccc3n2CC(=O)O)C1)S(=O)(=O)c1ccc(F)cc1` (centres undefined): the ΔTm was -0.54 °C.
The same measure for `C=CC1C[C@]1(NC(=O)[C@@H]1C[C@@H](Oc2cc(-c3csc(NC(=O)C(C)C)n3)nc3c(Br)c(OC)ccc23)CN1C(=O)[C@@H](NC(=O)OC1CCCC1)C(C)(C)C)C(=O)O` (some centres undefined): 2.85 °C; for `Cn1cc(-c2ccc(-c3cncc(Cl)c3N3CCC4(CCNC4=O)CC3)cc2)cn1`: -2 °C; for `O=C1COc2cc(C(=O)N(Cc3ccc(C(=O)Nc4ccncn4)cc3)C3CC3)ccc2N1`: -2.92 °C.
In the case of `O=C(Nc1ccc(N2CCC(C(=O)N3CCOCC3)CC2)cc1)c1cnc(Oc2ccccc2)nc1` it was -0.59 °C.
The same measure for `COc1cc2nc(-c3cc(F)ccc3O)nc(N[C@@H]3CNC[C@H]3C(C)(C)O)c2cc1OC`: -1.27 °C; for `CC(=O)Nc1ncc(CN2CCC[C@H](Cc3cc(C)nc(C)c3)C2)s1`: -2.22 °C.
Take `NC(=O)c1ccc(-c2nc(-c3ccc4c(c3)OCCO4)c(-c3ccccn3)[nH]2)cc1`: the ΔTm is -0.21 °C.
In the case of `Cc1cc(=O)oc2cc(NC(=O)[C@H](Cc3ccc(I)cc3)NC(=O)[C@H]3N[C@@H]4CC[C@H]3C4)ccc12` it was 0.3 °C.
In the case of `CC(=O)Nc1c(F)cc(C(=O)N[C@H]2CC[C@H](O)CC2)cc1O[C@@H](C)c1ccccc1` it was -0.63 °C; in that of `c1ccc2c(-c3coc4cc(-c5ccc(N6CCNCC6)cc5)cnc34)ccnc2c1`, -2.14 °C.
In the case of `CC(C)(C)C(=O)NCc1ccc(Cl)c(C(=O)Nc2ncc[nH]2)c1` it was -0.67 °C; in that of `Cc1cc(CN)cc(C)c1-c1ncn(C)c1-c1cncn1C`, 0.01 °C; in that of `CC(C)N(C(=O)C1CCOCC1)c1cc(F)c(Oc2ncc(Cn3nccn3)cc2C(F)(F)F)cc1C(=O)O`, 0.13 °C.
In the case of `CCn1ccc(Nc2ncc3c(n2)-c2c(nn(C)c2-c2ccc(-c4cnn(C)c4)cc2Cl)CC3)n1`, the ΔTm was -2.64 °C.
In the case of `C=CC(=O)Nc1cccc(C(=O)Nc2ccc(Nc3cc(-c4c(-c5ccc(F)cc5)nc(SC)n4C)ccn3)cc2)c1` it was -0.89 °C.
The same measure for `CCCc1c(OCCCOc2ccc(OCC(=O)O)cc2)ccc(C(C)=O)c1O`: -1.6 °C; for `N#CN1CC[C@H](C(=O)Nc2nc3c(s2)CN(C(=O)CN=[N+]=[N-])CC3)C1`: -1.13 °C.
On to `OC(c1ccc(-c2ccc(CN3CCN(Cc4ccncc4)CC3)cc2)c(F)c1)(C(F)(F)F)C(F)(F)F`, for which the ΔTm is -2.91 °C.
As for `COc1cc(-c2cncc(-c3cnn(C4CCNCC4)c3)c2)cc(OC)c1OC`, the ΔTm is -1.81 °C.
The same measure for `Cc1cc(OCCC(C)(C)O)cc(C)c1-c1ccc(F)c2c1CC[C@H]2Oc1ccc2c(c1)OC[C@H]2CC(=O)O`: -2.29 °C; for `CCCNc1ccc2ncc(-c3ccncc3)n2n1`: -2.61 °C; for `O=C1CCCN1CCNc1nc(Nc2ccc(Cl)c(Cl)c2)ncc1C(F)(F)F`: -1.81 °C.
In the case of `Cc1sc(C(=O)c2cncnc2N[C@@H]2C[C@H](COS(N)(=O)=O)[C@@H](O)C2)cc1[C@@H]1NCCc2ccc(Cl)cc21` it was -0.84 °C; in that of `COc1ccccc1-c1cc(Nc2cccc(CS(N)(=O)=O)c2)ncn1`, -0.57 °C; in that of `CC(=O)c1ccc2c(c1)/C(=C(/Nc1cccc(C#N)c1)c1ccc3c(c1)OCCO3)C(=O)N2`, -2.47 °C.
Consider `Cc1c(NC(=O)c2ccc(C(C)(C)C)cc2)cccc1-c1cn(C)c(=O)c(Nc2ccc(C(=O)N3CCOCC3)cc2)n1`, for which the ΔTm was found to be 0.14 °C.
In the case of `CC(F)(F)CN1C(=O)c2[nH]nc(-c3cccc4[nH]c(=O)oc34)c2C1c1ccc(Oc2cc(C(F)(F)F)cc(C(F)(F)F)c2)cc1` (centres undefined) it was -1.2 °C.
The same measure for `CC(C)(O)c1cn(-c2ccc(-c3cccc(S(C)(=O)=O)c3)cc2)c(C(C)(C)c2ccccc2Cl)n1`: -3.39 °C; for `CCc1nc(-c2cccc(C)c2)c(-c2ccnc(NC(=O)c3ccccc3)c2)s1`: -1.26 °C; for `CCS(=O)(=O)c1cc2cc(C[C@@](O)(CC(C)(C)c3ccc(F)cc3C(N)=O)C(F)(F)F)[nH]c2cn1`: 0.3 °C and -2.64 °C.
In the case of `Cn1cc(-c2cnc3ccc4ccc(CS(=O)(=O)NCc5ccccn5)cc4c(=O)c3c2)cn1` it was -0.28 °C.
